Assay results: PubChem BioAssay AID1159580 (chemical genetic matrix, 2015)
Hit rate of the full screen: of about 5,500 compounds, about 2,000 (36%) were called active. Not shown: some 18% with an inconclusive outcome. No stated cut-off is given here; in the data, active means normalized growth mostly below about 0.91 (no sharp cut-off); inconclusive means no clear call, values can overlap the other calls; inactive means mostly above about 0.92. Some of the results follow.

Assay: chemical genetic growth profiling, strain panel (AID 1159580);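 further: tested at 20 µM; growth read once vehicle control cultures reached saturation at 30 °C; 1 = growth at the plate median or of vehicle wells; lower values mean less growth of the strain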
Details: growth OD
[1] = S. cerevisiae deletion strains, locus YAL013W, strain DEP1, active compounds read low
[2] = S. cerevisiae deletion strains, locus YAL040C, strain CLN3, active compounds read low
[3] = S. cerevisiae deletion strains, locus YCL061C, strain MRC1 (second series), active compounds read low
[4] = S. cerevisiae deletion strains, locus YDR363W, strain ESC2, active compounds read low
[5] = S. cerevisiae deletion strains, locus YER002W, strain NOP16, active compounds read low
[6] = S. cerevisiae deletion strains, locus YGR229C, strain SMI1, active compounds read low
[7] = S. cerevisiae deletion strains, locus YMR307W, strain GAS1, active compounds read low
[8] = S. cerevisiae deletion strains, locus YNL153C, strain GIM3, active compounds read low
[9] = S. cerevisiae deletion strains, locus YNL175C, strain NOP13, active compounds read low
[10] = S. cerevisiae deletion strains, locus YNL197C, strain WHI3, active compounds read low
[11] = S. cerevisiae deletion strains, locus YNL224C, strain SQS1, active compounds read low
[12] = S. cerevisiae deletion strains, locus YNL322C, strain KRE1, active compounds read low
[13] = S. cerevisiae deletion strains, locus YOR083W, strain WHI5 (second series), active compounds read low
[14] = S. cerevisiae deletion strains, locus YPL241C, strain CIN2, active compounds read low
[15] = S. cerevisiae deletion strains, locus YGR078C, strain PAC10, active compounds read low
[16] = S. cerevisiae deletion strains, locus YBR229C, strain ROT2, active compounds read low
[17] = S. cerevisiae deletion strains, locus YDL101C, strain DUN1, active compounds read low
[18] = S. cerevisiae deletion strains, locus YDL134C, strain PPH21, active compounds read low
[19] = S. cerevisiae deletion strains, locus YDR150W, strain NUM1, active compounds read low
[20] = S. cerevisiae deletion strains, locus YEL061C, strain CIN8, active compounds read low
[21] = S. cerevisiae deletion strains, locus YHR030C, strain SLT2, active compounds read low
[22] = S. cerevisiae deletion strains, locus YHR087W, strain rtc3, active compounds read low
[23] = S. cerevisiae deletion strains, locus YJL187C, strain SWE1, active compounds read low
[24] = S. cerevisiae deletion strains, locus YJR043C, strain POL32, active compounds read low
[25] = S. cerevisiae deletion strains, locus YJR075W, strain HOC1, active compounds read low
[26] = S. cerevisiae deletion strains, locus YLR039C, strain RIC1, active compounds read low
[27] = S. cerevisiae deletion strains, locus YLR058C, strain SHM2 (second series), active compounds read low
[28] = S. cerevisiae deletion strains, locus YLR085C, strain ARP6, active compounds read low
[29] = S. cerevisiae deletion strains, locus YLR262C, strain YPT6, active compounds read low
[30] = S. cerevisiae deletion strains, locus YML094W, strain GIM5, active compounds read low
[31] = S. cerevisiae deletion strains, locus YMR219W, strain ESC1, active compounds read low
[32] = S. cerevisiae deletion strains, locus YMR263W, strain SAP30, active compounds read low
[33] = S. cerevisiae deletion strains, locus YNL298W, strain CLA4 (second series), active compounds read low
[34] = S. cerevisiae deletion strains, locus YNR030W, strain Alg12, active compounds read low
[35] = S. cerevisiae deletion strains, locus YPL055C, strain LGE1, active compounds read low
[36] = S. cerevisiae deletion strains, locus YPR135W, strain CTF4, active compounds read low
[37] = S. cerevisiae strains, strain wild type, active compounds read low
[38] = S. cerevisiae deletion strains, locus YHR079C, strain IRE1, active compounds read low
[39] = S. cerevisiae deletion strains, locus YJL095W, strain BCK1, active compounds read low
[40] = S. cerevisiae deletion strains, locus YJR066W, strain TOR1, active compounds read low
[41] = S. cerevisiae deletion strains, locus YLR113W, strain HOG1, active compounds read low
[42] = S. cerevisiae deletion strains, locus YNL183C, strain NPR1, active compounds read low
[43] = S. cerevisiae deletion strains, locus YOR231W, strain MKK1, active compounds read low
[44] = S. cerevisiae deletion strains, locus YPL256C, strain CLN2, active compounds read low

Measured: normalized growth

NC(Cc1cccc(-c2ccccc2CP(=O)(O)O)c1)C(=O)O (stereo unspecified)
inactive: [1] 0.998 | [2] 1 | [3] 1 | [4] 0.983 | [5] 1.02 | [6] 1.01 | [7] 0.989 | S. cerevisiae deletion strains, locus YNL128W, strain TEP1, active compounds read low 0.994 | [8] 1.04 | [9] 0.998 | [10] 0.995 | [11] 1 | [12] 1 | [13] 0.989 | [14] 1

C[C@H](Cc1ccccc1)Nc1ncnc2c1ncn2[C@@H]1O[C@H](CO)[C@H](O)C1O (stereo partly specified)
inactive: [1] 0.995 | [2] 0.979 | [3] 1.01 | [4] 0.989 | [5] 0.997 | [15] 1 | [6] 1 | [7] 1 | [8] 1.22 | [9] 0.989 | [10] 0.99 | [11] 1 | [12] 0.996 | [13] 0.988

C/C(=N/O)c1sc2nc(C(F)(F)F)nn2c1C
inactive: [1] 0.954 | [16] 0.957 | [17] 1.01 | [18] 0.966 | [19] 0.975 | [20] 0.981 | [15] 0.956 | [6] 0.982 | [21] 0.89 | [22] 0.961 | [23] 0.974 | [24] 0.977 | [25] 0.997 | [26] 0.795 | [27] 0.953 | [28] 1.05 | [29] 0.86 | [30] 0.943 | [31] 0.963 | [32] 0.964 | [8] 1 | [33] 0.99 | [12] 0.962 | [34] 0.989 | [35] 0.96 | [14] 1.02 | [36] 0.851 | [37] 0.962

Cc1c(C(=O)Sc2ccc(F)cc2F)sc2nc(C(F)(F)F)nn12
active: S. cerevisiae deletion strains, locus YAR019C, strain CDC15, active compounds read low 0.0973 | S. cerevisiae deletion strains, locus YBL105C, strain PKC1, active compounds read low 0.0839 | S. cerevisiae deletion strains, locus YBR135W, strain CKS1, active compounds read low 0.105 | S. cerevisiae deletion strains, locus YBR136W, strain MEC1, active compounds read low 0.0954 | S. cerevisiae deletion strains, locus YBR160W, strain CDC28, active compounds read low 0.0992 | S. cerevisiae deletion strains, locus YDL017W, strain CDC7, active compounds read low 0.0838 | S. cerevisiae deletion strains, locus YDL028C, strain MPS1, active compounds read low 0.38 | [17] 0.0962 | S. cerevisiae deletion strains, locus YDL108W, strain KIN28, active compounds read low 0.105 | S. cerevisiae deletion strains, locus YDL132W, strain cdc53, active compounds read low 0.0969 | S. cerevisiae deletion strains, locus YDL214C, strain PRR2, active compounds read low 0.103 | S. cerevisiae deletion strains, locus YDR052C, strain DBF4, active compounds read low 0.102 | S. cerevisiae deletion strains, locus YDR054C, strain cdc34, active compounds read low 0.0939 | S. cerevisiae deletion strains, locus YDR226W, strain ADK1, active compounds read low 0.105 | S. cerevisiae deletion strains, locus YDR477W, strain SNF1, active compounds read low 0.107 | S. cerevisiae deletion strains, locus YER123W, strain YCK3, active compounds read low 0.111 | S. cerevisiae deletion strains, locus YER133W, strain GLC7, active compounds read low 0.106 | S. cerevisiae deletion strains, locus YFL009W, strain cdc4, active compounds read low 0.102 | S. cerevisiae deletion strains, locus YFL029C, strain CAK1, active compounds read low 0.101 | S. cerevisiae deletion strains, locus YFR003C, strain YPI1, active compounds read low 0.45 | S. cerevisiae deletion strains, locus YFR019W, strain FAB1, active compounds read low 0.107 | S. cerevisiae deletion strains, locus YFR028C, strain CDC14, active compounds read low 0.0976 | S. cerevisiae deletion strains, locus YGR040W, strain KSS1, active compounds read low 0.0958 | S. cerevisiae deletion strains, locus YGR052W, strain FMP48, active compounds read low 0.106 | S. cerevisiae deletion strains, locus YGR092W, strain DBF2, active compounds read low 0.116 | [21] 0.103 | [38] 0.101 | S. cerevisiae deletion strains, locus YHR082C, strain KSP1, active compounds read low 0.133 | S. cerevisiae deletion strains, locus YHR205W, strain SCH9, active compounds read low 0.000493 | S. cerevisiae deletion strains, locus YIL147C, strain SLN1, active compounds read low 0.488 | [39] 0.0913 | S. cerevisiae deletion strains, locus YJL128C, strain PBS2, active compounds read low 0.0913 | S. cerevisiae deletion strains, locus YJL157C, strain FAR1, active compounds read low 0.0866 | S. cerevisiae deletion strains, locus YJR016C, strain ILV3, active compounds read low 0.0901 | S. cerevisiae deletion strains, locus YJR066W, strain TOR1 (second series), active compounds read low 0.0917 | [40] 0.122 | S. cerevisiae deletion strains, locus YKL048C, strain ELM1, active compounds read low 0.131 | S. cerevisiae deletion strains, locus YKL067W, strain YNK1, active compounds read low 0.108 | S. cerevisiae deletion strains, locus YKL101W, strain HSL1, active compounds read low 0.0974 | S. cerevisiae deletion strains, locus YKL193C, strain SDS22, active compounds read low 0.101 | S. cerevisiae deletion strains, locus YKL203C, strain TOR2, active compounds read low 0.103 | [41] 0.145 | S. cerevisiae deletion strains, locus YLR133W, strain CKI1, active compounds read low 0.0966 | S. cerevisiae deletion strains, locus YLR403W, strain SFP1, active compounds read low -0.00147 | S. cerevisiae deletion strains, locus YML070W, strain DAK1, active compounds read low 0.103 | S. cerevisiae deletion strains, locus YMR001C, strain CDC5, active compounds read low 0.0979 | S. cerevisiae deletion strains, locus YMR205C, strain PFK2 (second series), active compounds read low 0.101 | S. cerevisiae deletion strains, locus YMR277W, strain FCP1, active compounds read low 0.1 | S. cerevisiae deletion strains, locus YNL006W, strain LST8, active compounds read low 0.0889 | S. cerevisiae deletion strains, locus YNL020C, strain ARK1, active compounds read low 0.0935 | S. cerevisiae deletion strains, locus YNL161W, strain CBK1, active compounds read low 0.0956 | [42] 0.104 | S. cerevisiae deletion strains, locus YNL207W, strain RIO2, active compounds read low 0.214 | S. cerevisiae deletion strains, locus YNL222W, strain SSU72, active compounds read low 0.102 | S. cerevisiae deletion strains, locus YNL307C, strain MCK1 (second series), active compounds read low 0.105 | S. cerevisiae deletion strains, locus YOL078W, strain AVO1, active compounds read low 0.101 | S. cerevisiae deletion strains, locus YOL136C, strain PFK27, active compounds read low 0.0958 | S. cerevisiae deletion strains, locus YOR061W, strain CKA2, active compounds read low 0.12 | S. cerevisiae deletion strains, locus YOR119C, strain RIO1, active compounds read low 0.116 | [43] 0.103 | S. cerevisiae deletion strains, locus YOR329C, strain SCD5, active compounds read low 0.0884 | S. cerevisiae deletion strains, locus YPL031C, strain PHO85, active compounds read low 0.0971 | S. cerevisiae deletion strains, locus YPL153C, strain RAD53, active compounds read low 0.102 | S. cerevisiae deletion strains, locus YPL204W, strain HRR25, active compounds read low 0.111 | S. cerevisiae deletion strains, locus YPL209C, strain IPL1, active compounds read low 0.0875 | [44] 0.124 | S. cerevisiae deletion strains, locus YPR025C, strain CCL1, active compounds read low 0.0998 | S. cerevisiae deletion strains, locus YPR106W, strain ISR1, active compounds read low 0.109 | S. cerevisiae deletion strains, locus YPR111W, strain DBF20, active compounds read low 0.169 | S. cerevisiae deletion strains, strain NNK1, active compounds read low 0.105 | S. cerevisiae deletion strains, strain TSCII, active compounds read low 0.104

C=CC1(C)CC(=O)C2(O)C(C)(O1)C(OC(C)=O)C(O)C1C(C)(C)CCC(O)C12C (stereo unspecified)
inactive: [2] 0.968 | [3] 0.985 | [19] 1 | [4] 0.969 | [5] 0.986 | [15] 0.996 | [25] 0.992 | [8] 1.02 | [9] 1.02 | [10] 0.994 | [11] 0.99 | [12] 0.985 | [13] 1.01 | [35] 0.994 | [14] 0.998

CSc1nc2cc(Oc3cccc(Cl)c3Cl)c(Cl)cc2[nH]1
active: [21] 0.11 | [38] 0.119 | [39] 0.114 | [40] 0.0117 | [41] 0.156 | [42] 0.000876 | [43] 0.125 | [44] 0.138

CSc1nc2ccccc2[nH]1
inactive: [1] 0.987 | [16] 0.996 | S. cerevisiae deletion strains, locus YCL061C, strain MRC1, active compounds read low 0.992 | [17] 0.999 | [18] 0.948 | [19] 1.02 | [20] 0.936 | [15] 0.99 | [21] 1.03 | [22] 0.969 | [23] 0.973 | [24] 1 | [25] 0.956 | S. cerevisiae deletion strains, locus YKL190W, strain CNB1, active compounds read low 0.984 | [26] 1.01 | [27] 0.983 | [28] 0.895 | [29] 1.01 | [30] 0.96 | [31] 0.99 | [32] 1.02 | [7] 0.89 | [8] 1.02 | [33] 0.95 | [12] 0.977 | [34] 0.923 | [35] 1.03 | [14] 0.944 | [36] 0.973 | [37] 0.981
